Here are results for ten compounds from PubChem BioAssay (NCI).

Molecules are shown by their SMILES. The panel holds about 83,000 compounds, 20% with a hit somewhere; the sample as a whole holds those more often.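 Single-concentration screen, 48 h exposure, 96-well plates. Endpoint: percent growth. Below 10 = active.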 Unmarked numbers belong to inactive results. The source made the active and inactive calls.

Common to all, as to assay: NCI-60 one-dose screen, 48 h (100 = growth as untreated, 0 = no growth, -100 = all killed)
The subject of one experiment is HCT-15 colon. To be noted: 10 µM unless noted.
Another experiment relates to HT29 colon. The following applies: 10 µM unless noted.
The next experiment deals with SNB-75 CNS. To be noted: 10 µM unless noted.
In another experiment the test system is SNB-19 CNS. The following applies: 10 µM unless noted.
The subject of a further experiment is U251 CNS. The following applies: 10 µM unless noted.
Another experiment concerns PC-3 prostate. To be noted: 10 µM unless noted.
A further experiment relates to UACC-62 melanoma. To be noted: 10 µM unless noted.
The test system of a further experiment is LOX IMVI melanoma. The following applies: 10 µM unless noted.
The test system of a further experiment is SK-MEL-28 melanoma. The following applies: 10 µM unless noted.
The next experiment concerns SK-MEL-2 melanoma. The following applies: 10 µM unless noted.
A further experiment concerns EKVX NSCLC. The following applies: 10 µM.
Another experiment relates to SN12C renal. To be noted: 10 µM unless noted.
Another experiment has as its system UO-31 renal. To be noted: 10 µM unless noted.
The test system of another experiment is TK-10 renal. To be noted: 10 µM unless noted.
For the next experiment, the system named is ACHN renal. To be noted: 10 µM unless noted.
Another experiment concerns CAKI-1 renal. To be noted: 10 µM unless noted.
The test system of another experiment is A498 renal. The following applies: 10 µM unless noted.
In the next experiment the test system is CCRF-CEM leukemia. To be noted: 10 µM.
The next experiment has as its system MOLT-4 leukemia. To be noted: 10 µM unless noted.
In the next experiment the test system is SK-MEL-5 melanoma. The following applies: 10 µM unless noted.

Turning to `Cc1ccc2c(c1)C(=O)CCS2`, the growth is 90.8% in the experiment with HCT-15 colon; 103% in the experiment with HT29 colon; 80.8% with SNB-75 CNS; 111% with SNB-19 CNS; 92.9% in the experiment with U251 CNS; 101% in the experiment on PC-3 prostate. The growth with UACC-62 melanoma was 97.4%; in the experiment on LOX IMVI melanoma it was 95%; in the experiment with SK-MEL-28 melanoma, 102%; in the experiment on SK-MEL-2 melanoma, 119%; in the experiment with EKVX NSCLC, 100%; in the experiment on SN12C renal, 101%. Also, the growth in the experiment on UO-31 renal was 83.8%; with TK-10 renal it was 90.8%; in the experiment on ACHN renal it was 107%; with CAKI-1 renal it was 99%; with A498 renal, 82.8%; with CCRF-CEM leukemia, 109%. The growth in the experiment with MOLT-4 leukemia is 118%.

With `C=C[C@]1(C)C=C2C(=O)[C@@]3(O)OC[C@@]4(CCCC(C)(C)C43O)C2(O)C(O)C1` (some centres undefined), the growth in the experiment with HCT-15 colon was 12.9%; with HT29 colon it was -68.6% (active); in the experiment on SNB-75 CNS, 69.6%; in the experiment with SNB-19 CNS, 99.3%; in the experiment with U251 CNS, 53.9%; with PC-3 prostate it was 55.2%. The growth with UACC-62 melanoma was 86.3%; in the experiment with LOX IMVI melanoma, 12.2%; in the experiment with SK-MEL-28 melanoma, 47.2%; with SK-MEL-2 melanoma, -0.387% (active); in the experiment with EKVX NSCLC, 91.2%; in the experiment on SN12C renal, 93.2%. Further, the growth with UO-31 renal is 33.8%; in the experiment on TK-10 renal, -68.2% (active); in the experiment with ACHN renal, 3.59% (active); with CAKI-1 renal, 10.8%; in the experiment with A498 renal it was 99.4%; with MOLT-4 leukemia, 78%.

As for `COc1ccc(/C=N/c2cc(C(C)(C)C)nn2-c2ccccc2)cc1`, the growth in the experiment with HCT-15 colon was 86.8%; in the experiment with HT29 colon it was 99.9%; in the experiment on SNB-75 CNS it was 114%; in the experiment on SNB-19 CNS, 94.6%; in the experiment with U251 CNS, 97.9%; with SK-MEL-5 melanoma, 98%. In addition, the growth in the experiment on UACC-62 melanoma was 86.7%; in the experiment on LOX IMVI melanoma, 99.8%; in the experiment on SK-MEL-28 melanoma, 111%; in the experiment on SK-MEL-2 melanoma, 124%; in the experiment with EKVX NSCLC, 104%; in the experiment with SN12C renal, 102%. The growth was 94.5% in the experiment with UO-31 renal; 117% with TK-10 renal; 95.7% in the experiment with ACHN renal; 103% with A498 renal; 96% in the experiment with MOLT-4 leukemia.

`CCOC(=O)c1sc(NS(=O)(=O)c2ccccc2)nc1C`: the growth is 115% in the experiment with HCT-15 colon; 124% with HT29 colon; 97.9% with SNB-75 CNS; 107% with SNB-19 CNS; 109% in the experiment with U251 CNS; 99.3% in the experiment on SK-MEL-5 melanoma. For the same compound, the growth was 103% with UACC-62 melanoma; 105% in the experiment with LOX IMVI melanoma; 123% in the experiment with SK-MEL-28 melanoma; 2.52% (active) in the experiment with SK-MEL-2 melanoma; 116% with EKVX NSCLC; 100% in the experiment with SN12C renal. In addition, the growth with UO-31 renal was 87%; in the experiment with TK-10 renal it was 163%; in the experiment on ACHN renal, 123%; with CAKI-1 renal it was 124%; with A498 renal, 114%; in the experiment on CCRF-CEM leukemia, 103%. For the same compound, in the experiment with MOLT-4 leukemia, the growth is 75.6%.

Turning to `COC(=O)C1CC(=O)N(C(=O)Nc2ccc(Cl)cc2Cl)C1` (centres undefined), the growth was 99% in the experiment on HCT-15 colon; 101% in the experiment on HT29 colon; 98.7% with SNB-75 CNS; 102% with SNB-19 CNS; 97.3% with U251 CNS; 95.2% in the experiment on PC-3 prostate. Also, the growth in the experiment with UACC-62 melanoma was 97.2%; in the experiment on LOX IMVI melanoma it was 96.8%; in the experiment on SK-MEL-28 melanoma, 112%; in the experiment on SK-MEL-2 melanoma, 108%; with EKVX NSCLC, 96.5%; in the experiment with SN12C renal, 101%. Also, the growth in the experiment with UO-31 renal was 84.1%; in the experiment on TK-10 renal, 112%; in the experiment with ACHN renal it was 99.9%; in the experiment with CAKI-1 renal it was 95.6%; in the experiment with A498 renal, 115%; in the experiment with CCRF-CEM leukemia, 103%. Besides, the growth in the experiment on MOLT-4 leukemia is 95%.

`FC(F)(F)c1cccc(-c2[nH]ncc2-c2nnnn2-c2ccccc2)c1`: the growth is 35.6% with HCT-15 colon; 15.1% with HT29 colon; 47.5% with SNB-75 CNS; 50.8% in the experiment with SNB-19 CNS; 30.1% in the experiment on U251 CNS; 44% in the experiment with PC-3 prostate. The growth in the experiment on UACC-62 melanoma is 36.9%; with LOX IMVI melanoma, 44.8%; with SK-MEL-28 melanoma, 60.8%; with SK-MEL-2 melanoma it was 78.3%; in the experiment on EKVX NSCLC, 52.6%; in the experiment with SN12C renal, 65.5%. In addition, the growth in the experiment with UO-31 renal was 72.4%; with TK-10 renal, 65.5%; with ACHN renal, 68.6%; in the experiment on CAKI-1 renal, 69.4%; in the experiment on A498 renal, 43.4%; with CCRF-CEM leukemia, 53.5%. For the same compound, the growth with MOLT-4 leukemia was 27.1%.

As to `CC([C@H]1CC=C2C3CCC4=C[C@@H](N(C)C)CC[C@]4(C)C3CC[C@@]21C)N(C)C` (some centres undefined), the growth was -20.7% (active) in the experiment with HCT-15 colon; -18.3% (active) in the experiment with HT29 colon; 32.4% in the experiment on SNB-75 CNS; 79.7% with SNB-19 CNS; 31.5% with U251 CNS; 42.3% with PC-3 prostate. Moreover, the growth with UACC-62 melanoma was -58.3% (active); in the experiment with LOX IMVI melanoma, -46.5% (active); in the experiment on SK-MEL-28 melanoma, -33.6% (active); in the experiment on SK-MEL-2 melanoma it was 90.8%; in the experiment on EKVX NSCLC it was -38.8% (active); in the experiment on SN12C renal it was 21.5%. Besides, the growth is 95.5% in the experiment on TK-10 renal; 48.1% in the experiment on ACHN renal; -48.8% (active) in the experiment on CAKI-1 renal; 96.4% in the experiment on A498 renal; 43.4% in the experiment on CCRF-CEM leukemia; 73.5% in the experiment on MOLT-4 leukemia.

In the case of `C=CC1CN2CCC1CC2C(O)c1ccnc2ccc(OC)cc12` (centres undefined), the growth in the experiment on HCT-15 colon is 104%; in the experiment on HT29 colon it was 98.6%; in the experiment with SNB-75 CNS, 78.2%; in the experiment on SNB-19 CNS it was 96.1%; in the experiment on U251 CNS, 103%; in the experiment on SK-MEL-5 melanoma, 97.9%. The growth in the experiment with UACC-62 melanoma is 100%; with LOX IMVI melanoma, 93.3%; with SK-MEL-28 melanoma it was 115%; in the experiment on SK-MEL-2 melanoma it was 2.09% (active); with EKVX NSCLC it was 102%; with SN12C renal, 98.7%. In addition, the growth is 60.2% in the experiment on UO-31 renal; 108% with TK-10 renal; 97.9% with ACHN renal; 103% with CAKI-1 renal; 108% in the experiment on A498 renal; 106% in the experiment with CCRF-CEM leukemia. For the same compound, in the experiment with MOLT-4 leukemia, the growth is 106%.

Regarding `CCN(CC)CCNc1ncnc2c1cnn2-c1ccc(Cl)cc1`, the growth in the experiment with HCT-15 colon is 34.8%; in the experiment with HT29 colon, 7.44% (active); in the experiment with SNB-75 CNS, 74.4%; in the experiment with SNB-19 CNS, 91.2%; with U251 CNS it was 75.5%; in the experiment on PC-3 prostate, 82%. Besides, the growth in the experiment on UACC-62 melanoma was -50.5% (active); with LOX IMVI melanoma, 60%; with SK-MEL-28 melanoma it was -40.4% (active); in the experiment on EKVX NSCLC, 82.8%; in the experiment with SN12C renal it was 80.6%; with TK-10 renal, 118%. Besides, the growth is 92.6% with ACHN renal; 61.5% in the experiment on CAKI-1 renal; 73.1% in the experiment on A498 renal; 50.8% with CCRF-CEM leukemia; 92.9% in the experiment with MOLT-4 leukemia.

Consider `CCOC(=O)CNS(=O)(=O)CC(=O)c1ccccc1`, for which the growth was 110% in the experiment on HCT-15 colon; 80.1% in the experiment with HT29 colon; 69.4% with SNB-75 CNS; 94.3% in the experiment on SNB-19 CNS; 96.7% in the experiment on U251 CNS; 92% in the experiment with PC-3 prostate. The growth was 95.3% with UACC-62 melanoma; 104% in the experiment with LOX IMVI melanoma; 127% with SK-MEL-28 melanoma; 128% in the experiment with SK-MEL-2 melanoma; 90.3% in the experiment on EKVX NSCLC; 84.2% with SN12C renal. Moreover, the growth in the experiment with UO-31 renal was 86.6%; with TK-10 renal, 80.9%; in the experiment with ACHN renal, 99.5%; in the experiment on CAKI-1 renal it was 93%; with A498 renal, 117%; with CCRF-CEM leukemia, 105%. Besides, the growth with MOLT-4 leukemia was 109%.
